Experimental data: PubChem BioAssay AID1159580 (chemical genetic matrix, 2015)
The campaign covered roughly 5,500 compounds. About 2,000 (36%) were called active. Another 18% or so got no clear call; they are omitted. Cut-off read from the data, not from the text of the source: active = normalized growth mostly below about 0.91 (no sharp cut-off); inconclusive = no clear call, values can overlap the other calls; inactive = mostly above about 0.92. Some of the results follow.

Experiment: chemical genetic growth profiling, strain panel (AID 1159580);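 note: tested at 20 µM; growth read once vehicle control cultures reached saturation at 30 °C; 1 = growth at the plate median or of vehicle wells; lower values mean less growth of the strain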
Conditions: growth OD

Measured: normalized growth

CCCCCCCCCCC[C@@H](C[C@H]1OC(=O)[C@H]1CCCCCC)OC(=O)[C@@H](CC(C)C)NC=O
inactive: S. cerevisiae deletion strains, locus YJR043C, strain POL32, active compounds read low 1.03 | S. cerevisiae deletion strains, locus YJR075W, strain HOC1, active compounds read low 1.06 | S. cerevisiae deletion strains, locus YKL009W, strain mrt4, active compounds read low 0.996 | S. cerevisiae deletion strains, locus YKL068W, active compounds read low 1 | S. cerevisiae deletion strains, locus YKL085W, strain MDH1 (second series), active compounds read low 1.02 | S. cerevisiae deletion strains, locus YKL085W, strain MDH1, active compounds read low 1.02 | S. cerevisiae deletion strains, locus YKL160W, strain elf1, active compounds read low 0.988 | S. cerevisiae deletion strains, locus YKL190W, strain CNB1, active compounds read low 1.03 | S. cerevisiae deletion strains, locus YKR001C, strain vps1, active compounds read low 1.03 | S. cerevisiae deletion strains, locus YKR026C, strain gcn3, active compounds read low 1.03 | S. cerevisiae deletion strains, locus YKR091W, strain srl3, active compounds read low 1.05 | S. cerevisiae deletion strains, locus YLL001W, strain dnm1, active compounds read low 1.04 | S. cerevisiae deletion strains, locus YLL026W, active compounds read low 0.997 | S. cerevisiae deletion strains, locus YLL041C, strain sdh2, active compounds read low 1.03 | S. cerevisiae deletion strains, locus YLR027C, strain aat2, active compounds read low 1.03 | S. cerevisiae deletion strains, locus YLR039C, strain RIC1, active compounds read low 1.03 | S. cerevisiae deletion strains, locus YLR058C, strain SHM2, active compounds read low 1.04 | S. cerevisiae deletion strains, locus YLR102C, strain apc9, active compounds read low 1.01 | S. cerevisiae deletion strains, locus YLR221C, strain rsa3, active compounds read low 1.03 | S. cerevisiae deletion strains, locus YLR258W, strain gsy2, active compounds read low 1.03 | S. cerevisiae deletion strains, locus YLR262C, strain YPT6 (second series), active compounds read low 1.1 | S. cerevisiae deletion strains, locus YLR262C, strain YPT6, active compounds read low 1.07 | S. cerevisiae deletion strains, locus YLR268W, strain sec22, active compounds read low 1.02 | S. cerevisiae deletion strains, locus YLR320W, strain mms22, active compounds read low 1.05 | S. cerevisiae deletion strains, locus YLR330W, strain CHS5, active compounds read low 1.03 | S. cerevisiae deletion strains, locus YLR342W, strain FKS1 (second series), active compounds read low 1.02 | S. cerevisiae deletion strains, locus YLR342W, strain FKS1, active compounds read low 1.01 | S. cerevisiae deletion strains, locus YLR357W, strain rsc2, active compounds read low 1.09 | S. cerevisiae deletion strains, locus YLR370C, strain arc18, active compounds read low 1.03 | S. cerevisiae deletion strains, locus YLR371W, strain rom2, active compounds read low 1.01 | S. cerevisiae deletion strains, locus YLR384C, strain iki3, active compounds read low 1.03 | S. cerevisiae deletion strains, locus YLR418C, strain cdc73, active compounds read low 1.03 | S. cerevisiae deletion strains, locus YML016C, strain PPZ1, active compounds read low 1.04 | S. cerevisiae deletion strains, locus YML032C, strain rad52, active compounds read low 1.04 | S. cerevisiae deletion strains, locus YML120C, strain ndi1, active compounds read low 1.02 | S. cerevisiae deletion strains, locus YML124C, strain tub3, active compounds read low 1.01 | S. cerevisiae deletion strains, locus YMR058W, strain fet3, active compounds read low 1.06 | S. cerevisiae deletion strains, locus YMR078C, strain ctf18, active compounds read low 1.03 | S. cerevisiae deletion strains, locus YMR125W, strain sto1, active compounds read low 1.05 | S. cerevisiae deletion strains, locus YMR129W, active compounds read low 1.02 | S. cerevisiae deletion strains, locus YMR205C, strain PFK2, active compounds read low 1.02 | S. cerevisiae deletion strains, locus YMR223W, strain ubp8, active compounds read low 1.03 | S. cerevisiae deletion strains, locus YMR231W, strain pep5, active compounds read low 1.05 | S. cerevisiae deletion strains, locus YMR263W, strain SAP30, active compounds read low 1.04 | S. cerevisiae deletion strains, locus YMR307W, strain GAS1, active compounds read low 1.05 | S. cerevisiae deletion strains, locus YNL067W, strain RPL9B, active compounds read low 1.04 | S. cerevisiae deletion strains, locus YNL071W, strain lat1, active compounds read low 1.02 | S. cerevisiae deletion strains, locus YNL128W, strain TEP1, active compounds read low 1.02 | S. cerevisiae deletion strains, locus YNL153C, strain GIM3, active compounds read low 1.04 | S. cerevisiae deletion strains, locus YNL209W, strain ssb2, active compounds read low 1.06 | S. cerevisiae deletion strains, locus YNL233W, strain BNI4, active compounds read low 1.03 | S. cerevisiae deletion strains, locus YNL248C, strain rpa49, active compounds read low 1.06 | S. cerevisiae deletion strains, locus YNL250W, strain rad50, active compounds read low 1.03 | S. cerevisiae deletion strains, locus YNL271C, strain bni1, active compounds read low 1.02 | S. cerevisiae deletion strains, locus YNL298W, strain CLA4, active compounds read low 1.03 | S. cerevisiae deletion strains, locus YNL307C, strain MCK1, active compounds read low 1.03 | S. cerevisiae deletion strains, locus YNL322C, strain KRE1 (second series), active compounds read low 1.03 | S. cerevisiae deletion strains, locus YNL322C, strain KRE1, active compounds read low 1.04 | S. cerevisiae deletion strains, locus YNR049C, strain mso1, active compounds read low 1.04 | S. cerevisiae deletion strains, locus YNR052C, strain pop2, active compounds read low 1.03 | S. cerevisiae deletion strains, locus YOL006C, strain TOP1, active compounds read low 1.08 | S. cerevisiae deletion strains, locus YOL012C, strain htz1 1.37 | S. cerevisiae deletion strains, locus YOL147C, strain pex11, active compounds read low 1.02 | S. cerevisiae deletion strains, locus YOR001W, strain rrp6, active compounds read low 1.03 | S. cerevisiae deletion strains, locus YOR061W, strain CKA2, active compounds read low 1.03 | S. cerevisiae deletion strains, locus YOR069W, strain VPS5, active compounds read low 1.02 | S. cerevisiae deletion strains, locus YOR070C, strain gyp1, active compounds read low 1.04 | S. cerevisiae deletion strains, locus YOR080W, strain dia2, active compounds read low 0.999 | S. cerevisiae deletion strains, locus YOR083W, strain WHI5, active compounds read low 1.04 | S. cerevisiae deletion strains, locus YOR106W, strain vam3, active compounds read low 1.03 | S. cerevisiae deletion strains, locus YOR136W, strain idh2, active compounds read low 1.03 | S. cerevisiae deletion strains, locus YOR144C, strain elg1, active compounds read low 1.02 | S. cerevisiae deletion strains, locus YOR184W, strain ser1, active compounds read low 1 | S. cerevisiae deletion strains, locus YOR265W, strain rbl2, active compounds read low 1.05 | S. cerevisiae deletion strains, locus YOR270C, strain vph1, active compounds read low 1.11 | S. cerevisiae deletion strains, locus YOR290C, strain snf2, active compounds read low 1.05 | S. cerevisiae deletion strains, locus YOR316C, strain cot1, active compounds read low 1.01 | S. cerevisiae deletion strains, locus YPL051W, strain arl3, active compounds read low 1.06 | S. cerevisiae deletion strains, locus YPL055C, strain LGE1, active compounds read low 1.04 | S. cerevisiae deletion strains, locus YPL078C, strain atp4, active compounds read low 1.08 | S. cerevisiae deletion strains, locus YPL106C, strain sse1, active compounds read low 1.05 | S. cerevisiae deletion strains, locus YPL240C, strain hsp82, active compounds read low 1.02 | S. cerevisiae deletion strains, locus YPL241C, strain CIN2, active compounds read low 1.03 | S. cerevisiae deletion strains, locus YPR119W, strain clb2, active compounds read low 0.996 | S. cerevisiae deletion strains, locus YPR141C, strain kar3, active compounds read low 1.02 | S. cerevisiae deletion strains, locus YPR163C, strain tif3, active compounds read low 1.03 | S. cerevisiae deletion strains, locus YPR167C, strain met16, active compounds read low 1.01 | S. cerevisiae deletion strains, strain wtn01, active compounds read low 1.01 | S. cerevisiae strains, strain wild type, active compounds read low 1.04
